In the supplement of paper PMC10681739:

Target: RUNX1 (UniProt Q01196)
Assay: RUNX1 binding intensity (PBM fluorescence) in presence of ETS1, normalised to RUNX1-only experiment (arbitrary fluorescence units); higher = stronger binding
Settings: RUNX1 concentration 2 nM; ETS1 concentration 25 nM
Description: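 Cooperative gcPBM on 36-bp genomic probes with neighbouring ETS1 and RUNX1 sites. Recombinant human RUNX1 (2 nM) was incubated alone or with ETS1 (25 nM) and detected with anti-RUNX1 antibody plus Alexa488 secondary. Values are medians over 4 replicate spots; the RUNX1+ETS1 data were normalised to the RUNX1-only data. The probes sit in constant array flanks that are not printed.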
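Also: Full-length recombinant human ETS1 or RUNX1 bound to double-stranded 36-bp genomic probes on microarrays, detected by protein-specific primary antibody and Alexa488 secondary, spot fluorescence as median of four replicate spots.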

RUNX1, sequence (Q01196 whole entry): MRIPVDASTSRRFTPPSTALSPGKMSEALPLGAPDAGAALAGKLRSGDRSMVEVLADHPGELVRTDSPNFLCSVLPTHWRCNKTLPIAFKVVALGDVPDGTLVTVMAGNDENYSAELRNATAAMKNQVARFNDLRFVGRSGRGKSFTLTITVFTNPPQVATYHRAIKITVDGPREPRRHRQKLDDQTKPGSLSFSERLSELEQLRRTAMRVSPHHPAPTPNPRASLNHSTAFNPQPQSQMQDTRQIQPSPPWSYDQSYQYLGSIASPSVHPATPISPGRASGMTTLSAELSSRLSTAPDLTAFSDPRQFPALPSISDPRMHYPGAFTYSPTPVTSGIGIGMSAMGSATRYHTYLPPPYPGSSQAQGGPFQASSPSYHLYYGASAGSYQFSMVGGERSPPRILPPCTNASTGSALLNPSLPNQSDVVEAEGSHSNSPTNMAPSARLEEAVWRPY

Sequence | RUNX1 binding intensity
TTGGTTGTTGCCAGAGGATGTGGGTTGGCGGGGGAG | 933
CAAAAGTGCTTCCTCTCGAGGGGTTGTGGTTCTTAC | 1070
CACTTCCTCCTCGGGGGCCTCAGAAAACCACAGGGC | 2790
CTGAAACAGGAAGCTGAGGGTGCGGTTGGGGGAGGA | 1520
AGCTAAACCCAGTTCCGGTGCTGTGGGGAGCTCAGA | 1990
GACACAAGAACAGCAGGATGTGGTCAGAGGCGTCGT | 3510
GAGGAACCCAAAGTAGGATGTGGTTTTGCAATTGGA | 1770
CATAGACCGGATGCCTCGTCAACCACAGAAACCAAT | 2940
TAGGCTGAAGACTTCCGCCCCGCAGAGGACTTGCCT | 1170
CCCGCTCACGCCGGAAGTGGTTTGCGTTTTCAAGAT | 7390
GCTCTGGGTCACACAGGATGTGGTTTTTGAAGTTTG | 10400
CAAGTAATCTGCTCAGGAAGTGGTTTGAATAGAGGA | 977
TGATAAAACACAGGATGTGGTAAGGGAGCTGGCCAA | 4550
TCTCTATGGTTTCCGTTGGGTGTGTGGTTTTTTTGT | 2050
CAAGCCAGGAAGAGGGCCCTCACCAGAAACCGCACT | 1150
AACAGGAAGTGGTCTTAGAGATCATGCGGTTCAGAG | 2350
AGCGACAGCGGATGCTCTCTGGCCGCAACATTCTTT | 1080
GGGCCCGGGCCAGGAAGTGGTTTTGCAGAGGTGTTT | 1930
CAGGAGCAGTGTAGAGGAAGTGGTTTCCATCACGGA | 1410
GGACCGGTGTCTGGCGGATGCGGTCGTGAAGATAGG | 1130

Sequence | RUNX1 binding intensity
TTGATTGGAGCAGGATGTGGTCAGAACAGTATGCAG | 4860
AACAGACAGGATGTGGCCTCTGCCAAAACCACCATC | 2310
GATGGGCGAGTCAGGAAACCACAGCTCTGAGGGTGG | 1300
TGAAGCAGGCGGAAGTGCTGTGGTTTCTGGCGACTG | 2830
GCCGCTGCCTCTTCCTGTGTGGTTTTTCAGGGCTTA | 2920
ATAGACTCAGGAAGTGATTGTGGTAAGATTCTATAT | 1440
AATTGAGACAGGAAATGTTGGTTTGTGGTCAGGCAC | 3130
TGAGCAAGTTCCTTCCTGTCTGTGGTCCAGGGTTTA | 1510
GCACTGTAGGCAGGATGTGGGCAGGGGAAACTCAGG | 2870
TCCCTCATGAGCTTCTTCCGCCCGCAACACGAGACT | 1840
GGGTCTCCAGGAAGCCACTCACCACAAACTTTGACA | 1480
GGGACAGACTCTCCAGGATGTGGTTGGATTTTGGGC | 1040
ACAGGAAATGACTTAGGGAAAGTCCCAACCGCAATC | 1530
TGGCAGCGGGTGCGGAAACCACAGGCCTCCAGGCTT | 2470
ATGTGCCCAAAGGATGTCACCGCAAAGATCATAGGA | 1820
ATGAACCACTTCCTGTGTGTTCCCACAGAGGTCAGG | 7110
AAGAAAAAGGGAGGATGTGGTTTAGCAAAAGCACTG | 2230
ACTCCAGAGGAAGTGGCAAGACGAGCGCGGTAACGG | 1330
GAGCATAGCCTAGCAGGATGTGGTTAAATACATTTG | 1970
GCGCGGACAGAGAAAGGATGTGGTATAGCAGAAAGT | 884
